In PubChem BioAssay:
Active and inactive are the calls of the source. Unless noted, the rule behind the calls is not given here.

Experiments:
[1] = HepG2 liver cancer cell viability effects, profiling panel, resazurin fluorescence, 24 h, PK04 Diversity Set (AID 1172); conditions: higher = more signal
[2] = basal S. cerevisiae growth modulation, no modifier, primary screen, OD600, strain BY4716, 24 h, basal condition (AID 1173); conditions: OD600, 24 h, higher = more signal, called active from +8 up or from −8 down
[3] = MM1S myeloma cell viability, profiling panel, resazurin fluorescence, basal, 24 h, PK04 Diversity Set (AID 1174); conditions: higher = more signal, called active from +8 up or from −8 down;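 note: MM1S multiple myeloma cell line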
[4] = target: Dihydroorotate dehydrogenase (quinone), mitochondrial (Plasmodium falciparum (isolate 3D7)) (UniProt Q08210); assay: PfDHODH enzyme inhibitors, primary screen, biochemical, C-terminal His tag, absorbance 600 nm (AID 1175); conditions: DCIP absorbance 600 nm, higher = more signal, called active from +8 up or from −8 down;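 note: recombinant parasite enzyme with a five histidine tag at its C terminus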
Dihydroorotate dehydrogenase (quinone), mitochondrial (Plasmodium falciparum (isolate 3D7)), sequence (Q08210 whole entry, looked up): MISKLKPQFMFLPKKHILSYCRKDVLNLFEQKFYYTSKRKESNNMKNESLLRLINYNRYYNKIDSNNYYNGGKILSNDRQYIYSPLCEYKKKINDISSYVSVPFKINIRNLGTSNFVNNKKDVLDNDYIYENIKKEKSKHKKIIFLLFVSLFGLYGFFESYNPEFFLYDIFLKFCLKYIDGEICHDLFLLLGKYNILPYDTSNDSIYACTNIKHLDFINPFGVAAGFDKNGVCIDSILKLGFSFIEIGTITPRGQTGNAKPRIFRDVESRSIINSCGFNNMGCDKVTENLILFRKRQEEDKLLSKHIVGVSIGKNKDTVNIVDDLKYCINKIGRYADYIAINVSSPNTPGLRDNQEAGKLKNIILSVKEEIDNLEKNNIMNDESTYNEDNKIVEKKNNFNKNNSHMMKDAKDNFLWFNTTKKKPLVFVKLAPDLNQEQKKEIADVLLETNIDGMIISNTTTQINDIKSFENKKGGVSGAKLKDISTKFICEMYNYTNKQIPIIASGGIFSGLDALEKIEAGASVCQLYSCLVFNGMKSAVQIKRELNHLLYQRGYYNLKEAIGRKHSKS

[5] = P. aeruginosa biofilm formation inhibitors, primary screen, strain PAO1, LB-PBS medium, absorbance 600 nm (AID 1176); conditions: P. aeruginosa PAO1 growth/biofilm, A600, 12 h; higher = more signal
[6] = S. cerevisiae RM11-1a growth modifiers, primary screen, strain RM11-1a, OD600, basal, 24 h (AID 1177); conditions: OD600, 24 h, higher = more signal, called active from +8 up or from −8 down;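 note: cultures grown under basal conditions with no added stressor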
[7] = E. coli acrAB mutant growth effects, primary screen, E. coli filamentation inducers, strain DRC39, OD650, 24 h (AID 1178); conditions: higher = more signal, called active from +8 up or from −8 down;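 note: growth measured as culture turbidity by optical density at 650 nm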
[8] = E. coli acrAB mutant growth effects, primary screen, E. coli filamentation inducers, strain DRC39, OD650, 48 h (AID 1179);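 note: screen aims at cell division blockers that make cells filament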; conditions: E. coli DRC39 delta-acrAB growth, higher = more signal, called active from +8 up or from −8 down
[9] = RPMI8226 myeloma cell viability, profiling panel, resazurin fluorescence, basal, 24 h, PK04 Diversity Set (AID 1180); conditions: higher = more signal;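 note: RPMI8826 multiple myeloma cell line at 5000 cells per well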
[10] = target: E3 ubiquitin-protein ligase XIAP (Homo sapiens) (UniProt P98170); assay: XIAP binders, primary screen, biophysical, small-molecule microarray, fluorescence 635 nm (AID 1181); conditions: small-molecule microarray binding, higher = more signal;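 note: score merges 667 nm emission and signal to noise over triplicate slides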
E3 ubiquitin-protein ligase XIAP (Homo sapiens), sequence (P98170 whole entry, looked up): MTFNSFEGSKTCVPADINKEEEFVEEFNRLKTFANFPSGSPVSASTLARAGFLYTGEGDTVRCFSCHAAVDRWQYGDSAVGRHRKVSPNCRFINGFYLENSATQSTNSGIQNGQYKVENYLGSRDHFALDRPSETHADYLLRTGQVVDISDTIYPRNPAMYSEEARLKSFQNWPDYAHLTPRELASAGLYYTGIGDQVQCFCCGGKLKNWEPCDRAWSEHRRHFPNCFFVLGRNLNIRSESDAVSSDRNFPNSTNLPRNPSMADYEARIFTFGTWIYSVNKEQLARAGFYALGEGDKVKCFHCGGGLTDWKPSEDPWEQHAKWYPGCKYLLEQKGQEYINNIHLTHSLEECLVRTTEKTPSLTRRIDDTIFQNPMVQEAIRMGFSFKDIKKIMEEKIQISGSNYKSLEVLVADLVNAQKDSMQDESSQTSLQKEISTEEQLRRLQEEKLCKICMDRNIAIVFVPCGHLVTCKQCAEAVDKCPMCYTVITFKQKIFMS

[11] = system: XIP peptide (Xip251-270) binding; assay: small-molecule binders of XIP peptide, primary screen, biochemical, small-molecule microarray, fluorescence 635/667 nm, 0.1 µg/mL protein (AID 1182); conditions: fluorescent protein binding, 635 nm, higher = more signal, called active from +8 up or from −8 down
XIP peptide (Xip251-270) = assay: small-molecule binders of XIP peptide, primary screen, biochemical, small-molecule microarray, fluorescence 635/667 nm, 0.5 µg/mL protein (AID 1183); conditions: small-molecule microarray binding, fluorescence 635 nm; higher = more signal
[12] = Plasmodium falciparum growth inhibition, primary screen, strain 3D7, DAPI fluorescence, 100 nL (AID 1184);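 note: parasites grown inside human red blood cells in medium with human serum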; conditions: P. falciparum 3D7 growth, 3 d, higher = more signal
[13] = target: Homeobox protein Hox-A13 (Mus musculus) (UniProt Q62424); assay: inhibitors of HoxA13-DNA binding, primary screen, biochemical, fluorescence polarization, labeled oligonucleotide (AID 1185); conditions: 15 min, higher = more signal, called active from +8 up or from −8 down
Homeobox protein Hox-A13 (Mus musculus), sequence (Q62424 whole entry, looked up): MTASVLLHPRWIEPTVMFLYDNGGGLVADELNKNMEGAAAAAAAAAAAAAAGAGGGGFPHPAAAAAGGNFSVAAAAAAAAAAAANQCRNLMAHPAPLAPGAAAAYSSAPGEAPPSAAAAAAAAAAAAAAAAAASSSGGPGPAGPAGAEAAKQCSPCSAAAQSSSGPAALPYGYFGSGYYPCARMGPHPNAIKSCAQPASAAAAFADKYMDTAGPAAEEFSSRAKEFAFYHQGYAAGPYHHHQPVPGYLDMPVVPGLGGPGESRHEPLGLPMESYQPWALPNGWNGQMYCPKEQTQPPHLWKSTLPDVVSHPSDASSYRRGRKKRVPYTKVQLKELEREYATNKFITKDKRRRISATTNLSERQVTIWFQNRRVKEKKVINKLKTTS

[14] = inhibitors of hydroxyurea-induced Chk1 phosphorylation, primary screen, imaging, HeLa, phospho-Chk1 antibody, percent positive cells (AID 1186); conditions: hydroxyurea-induced phospho-Chk1 immunofluorescence imaging, higher = more signal
[15] = inhibitors of hydroxyurea-induced Chk1 phosphorylation, primary screen, imaging, HeLa, phospho-Chk1 nuclear intensity (AID 1187); conditions: hydroxyurea-induced phospho-Chk1 immunofluorescence imaging, higher = more signal

C=C(C(=O)CC[C@H](OC(=O)c1ccccc1-c1ccccc1C(=O)O)c1ccc(CO)o1)C(C)C
z-score [1]: -0.256
z-score [2]: 0.656 (inactive)
z-score [3]: 0.192 (inactive)
composite z-score [4]: -0.976 (inactive)
z-score [5]: 0.98 (inactive)
z-score [6]: 1.73 (inactive)
z-score [7]: 0.101 (inactive)
z-score [8]: 0.0357 (inactive)
z-score [9]: 0.951
composite z-score [10]: -0.153
composite z-score [11]: 0.161 (inactive)
composite z-score (XIP peptide (Xip251-270)): 0.697
z-score [12]: -0.241
z-score [13]: -6.22 (inactive)
z-score [14]: 0.38 (inactive)
z-score [15]: 0.239 (inactive)

C=CC[C@@]1(C(=O)NCC(O)CO)N=C(c2ccc(OCCCO)cc2)O[C@@H]1c1ccccc1CN=[N+]=[N-] (stereo not given in full)
z-score [1]: -0.192
z-score [2]: -1.14 (inactive)
z-score [3]: -0.754 (inactive)
composite z-score [4]: 0.592 (inactive)
z-score [5]: 0.385 (inactive)
z-score [6]: -0.0334 (inactive)
z-score [7]: 0.613 (inactive)
z-score [8]: 1.52 (inactive)
z-score [9]: 0.516
composite z-score [10]: 0.254
composite z-score [11]: 0.336 (inactive)
composite z-score (XIP peptide (Xip251-270)): -0.105
z-score [12]: -2.34
z-score [13]: -2.67 (inactive)
z-score [14]: -0.691 (inactive)
z-score [15]: -0.873 (inactive)

COc1ccc(NN2C(C(O)c3cc(OC)c(OC)c(OC)c3)C=CC3C(=O)N(C4CCCCC4)C(=O)C32)cc1 (stereo not given)
z-score [1]: -0.665
z-score [2]: -0.376 (inactive)
z-score [3]: -0.946 (inactive)
composite z-score [4]: -0.41 (inactive)
z-score [5]: 0.89 (inactive)
z-score [6]: 0.389 (inactive)
z-score [7]: -1.02 (inactive)
z-score [8]: 0.187 (inactive)
z-score [9]: -1.48
composite z-score [10]: 0.147
composite z-score [11]: -0.0682 (inactive)
composite z-score (XIP peptide (Xip251-270)): 0.758
z-score [12]: -1.11
z-score [13]: -4.58 (inactive)
z-score [14]: 0.071 (inactive)
z-score [15]: -0.378 (inactive)

COCCOC(=O)N1C(=O)[C@@]2(c3cc(C#CCCO)ccc31)[C@H](c1ccc(O)cc1)N1[C@H](c3ccccc3)[C@H](c3ccccc3)OC(=O)[C@H]1[C@@H]2C(=O)Nc1nc2ccccc2s1
z-score [1]: 0.484
z-score [2]: -0.297 (inactive)
z-score [3]: -0.617 (inactive)
composite z-score [4]: 0.864 (inactive)
z-score [5]: 0.485 (inactive)
z-score [6]: 0.39 (inactive)
z-score [7]: 0.438 (inactive)
z-score [8]: -0.619 (inactive)
z-score [9]: 0.179
composite z-score [10]: 0.267
composite z-score [11]: 0.449 (inactive)
composite z-score (XIP peptide (Xip251-270)): 0.635
z-score [12]: -1.04
z-score [13]: -1.98 (inactive)
z-score [14]: -0.534 (inactive)
z-score [15]: -0.733 (inactive)

C=CCC(OC(C)=O)[C@@H]1[C@@H](N(Cc2cccc3ccccc23)C(=O)Cc2ccc(F)cc2)c2cc(OCCCO)ccc2N1C(=O)Cc1ccc2ccccc2c1 (stereo not given in full)
z-score [1]: 0.549
z-score [2]: 0.595 (inactive)
z-score [3]: 0.295 (inactive)
composite z-score [4]: -0.373 (inactive)
z-score [5]: 0.195 (inactive)
z-score [6]: 0.0764 (inactive)
z-score [7]: -0.283 (inactive)
z-score [8]: 0.4 (inactive)
z-score [9]: -1.29
composite z-score [10]: -0.0332
composite z-score [11]: -0.741 (inactive)
composite z-score (XIP peptide (Xip251-270)): 0.57
z-score [12]: -1.17
z-score [13]: -0.474 (inactive)
z-score [14]: -0.579 (inactive)
z-score [15]: -0.516 (inactive)

O=C1O[C@H](c2ccccc2)[C@H](c2ccccc2)N2[C@H]1[C@@H](C(=O)Nc1nc3ccccc3s1)[C@]1(C(=O)Nc3ccc(C#CC4=CCCCC4)cc31)[C@H]2c1ccccc1OCCO
z-score [1]: 0.111
z-score [2]: 1.86 (inactive)
z-score [3]: -0.912 (inactive)
composite z-score [4]: 0.835 (inactive)
z-score [5]: 2.73 (inactive)
z-score [6]: 2.71 (inactive)
z-score [7]: -1.27 (inactive)
z-score [8]: -1.24 (inactive)
z-score [9]: -0.711
composite z-score [10]: 0.0705
composite z-score [11]: 0.0485 (inactive)
composite z-score (XIP peptide (Xip251-270)): 0.0555
z-score [12]: -2.09
z-score [13]: -9.05 (active)
z-score [14]: 0.205 (inactive)
z-score [15]: 0.375 (inactive)

C#CCNC(/C=C/c1ccccc1)CO (stereo not given)
z-score [1]: -0.316
z-score [2]: 0.668 (inactive)
z-score [3]: -0.498 (inactive)
composite z-score [4]: 0.657 (inactive)
z-score [5]: 0.449 (inactive)
z-score [6]: 1.62 (inactive)
z-score [7]: 0.238 (inactive)
z-score [8]: 0.188 (inactive)
z-score [9]: -0.153
composite z-score [10]: 0.0338
composite z-score [11]: -0.447 (inactive)
composite z-score (XIP peptide (Xip251-270)): 0.0391
z-score [12]: -0.414
z-score [13]: -1.21 (inactive)
z-score [14]: 0.0357 (inactive)
z-score [15]: 0.237 (inactive)

O=C/C=C/c1ccccc1Cl
z-score [1]: 0.965
z-score [2]: -7.23 (inactive)
z-score [3]: 0.413 (inactive)
composite z-score [4]: -0.516 (inactive)
z-score [5]: -0.227 (inactive)
z-score [6]: -1.17 (inactive)
z-score [7]: 0.834 (inactive)
z-score [8]: 0.496 (inactive)
z-score [9]: 2.16
composite z-score [10]: -0.0393
composite z-score [11]: 0.0944 (inactive)
composite z-score (XIP peptide (Xip251-270)): -0.264
z-score [12]: 0.316
z-score [13]: -0.26 (inactive)
z-score [14]: 0.152 (inactive)
z-score [15]: 0.0674 (inactive)

COCCOC(=O)N1C(=O)[C@@]2(c3cc(C#CC4=CCCCC4)ccc31)[C@H](c1ccc(O)cc1)N1[C@H](c3ccccc3)[C@H](c3ccccc3)OC(=O)[C@H]1[C@@H]2C(=O)N1CCCCCCC1
z-score [1]: 0.32
z-score [2]: -0.615 (inactive)
z-score [3]: 1.17 (inactive)
composite z-score [4]: 0.104 (inactive)
z-score [5]: 1.35 (inactive)
z-score [6]: 0.19 (inactive)
z-score [7]: 0.15 (inactive)
z-score [8]: 1.29 (inactive)
z-score [9]: 0.768
composite z-score [10]: -0.445
composite z-score [11]: 0.505 (inactive)
composite z-score (XIP peptide (Xip251-270)): 0.678
z-score [12]: -1.66
z-score [13]: 2.08 (inactive)
z-score [14]: -0.104 (inactive)
z-score [15]: 0.0587 (inactive)

CN(C)c1ccc(C(O)C2C=CC3C(=O)NC(=O)C3N2Nc2ccc(Cl)cc2Cl)cc1 (stereo not given)
z-score [1]: -0.492
z-score [2]: 0.454 (inactive)
z-score [3]: -1.44 (inactive)
composite z-score [4]: 0.438 (inactive)
z-score [5]: 0.683 (inactive)
z-score [6]: 0.839 (inactive)
z-score [7]: 0.221 (inactive)
z-score [8]: 0.0462 (inactive)
z-score [9]: -1.44
composite z-score [10]: 0.0914
composite z-score [11]: -0.0906 (inactive)
composite z-score (XIP peptide (Xip251-270)): 0.16
z-score [12]: -0.599
z-score [13]: -4.19 (inactive)
z-score [14]: -0.0923 (inactive)
z-score [15]: 0.0147 (inactive)
